# GPT2 inh: GPT2 alanine aminotransferase inhibition; 100,000 compounds, 0.25% hits; Recombinant GPT2, coupled pyruvate oxidase/HRP Amplex Red fluorescence; Potency, µM (highest dose often 57.7 µM), usual class: inhibitors; further: nearly all actives have a fitted effect of over 60% in size
# Target sequence (Q8TD30 whole entry, looked up): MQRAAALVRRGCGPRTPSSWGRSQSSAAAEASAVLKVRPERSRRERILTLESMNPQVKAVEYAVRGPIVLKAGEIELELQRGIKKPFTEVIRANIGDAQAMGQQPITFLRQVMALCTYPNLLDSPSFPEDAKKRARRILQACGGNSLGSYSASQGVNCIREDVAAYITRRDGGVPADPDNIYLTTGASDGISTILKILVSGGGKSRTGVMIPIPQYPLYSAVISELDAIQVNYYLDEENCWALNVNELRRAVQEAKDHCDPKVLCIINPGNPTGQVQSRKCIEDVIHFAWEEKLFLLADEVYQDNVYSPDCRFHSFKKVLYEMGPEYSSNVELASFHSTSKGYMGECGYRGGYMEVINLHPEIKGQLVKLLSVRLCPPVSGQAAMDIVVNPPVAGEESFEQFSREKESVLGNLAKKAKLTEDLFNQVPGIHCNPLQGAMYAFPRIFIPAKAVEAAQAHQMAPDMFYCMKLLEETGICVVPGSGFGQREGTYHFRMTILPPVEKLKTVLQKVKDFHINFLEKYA
#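 Recombinant GPT2 (10ng/uL) with 250uM a-KG and 2mM L-alanine, 30 min at room temperature, in HEPES pH 7.5 buffer. Pyruvate detected by pyruvate oxidase/HRP/Amplex Red fluorescence after 30 min in the dark; AOA (50uM) as positive control.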
# IP6K1 inhibitor: inhibitors of human IP6K1; Q92551; IP6K1 kinase, ADP-Glo luminescence, 2 h; stronger effect = lower value; activity change, % (series mostly up to about 58 µM); 140,000 compounds, 0.81% hits; in the data active means activity change below about -25%
#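 ADP-Glo luminescence measures ADP made by human IP6K1 during a 2 h RT reaction with ATP/IP6 (mix at 1.3 mM/130 uM); top library doses 57.5 and 19.1 uM final.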
# HEK293 viab: counter-screen for SNCA expression inhibitors: cell viability; 150,000 compounds, 0.12% hits; HEK-293-SNCA-luc viability, GF-AFC fluorescence, 24 h; Potency, µM (titrated, usually from 57.1 µM), hits mostly cytotoxic; further: nearly all actives have a fitted effect of over 30% in size
#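 HEK-293-SNCA-luc cells (1500/well) plated 24 h, then exposed 24 h to a dilution series; GF-AFC added 30 min at 37C, fluorescence 405/540 nm; normalised to medium-only and DMSO wells, Hill fit.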
# SNCA expr inhib: reduces expression of the alpha-synuclein gene | HEK-293 SNCA-luciferase knock-in, luminescence, 24 h | Potency, µM (titrated, usually from 57.2 µM), hits mostly inhibitors | 140,000 compounds, 0.17% hits | AID 1671194; further: nearly all actives have a fitted effect of over 45% in size
# IP6K1 inh cnf: confirmation of human IP6K1 inhibitors. shares compounds with IP6K1 inhibitor. recombinant IP6K1 kinase, ADP-Glo luminescence, 2 h. Potency, µM (doses to about 49 µM), hits mostly inhibitors. 1,200 compounds, 13% hits. AID 1645852; further: nearly all actives have a fitted effect of over 65% in size
# Hits are given with their value; 0 = inactive; ? = inconclusive; - = no result shown; [ ] = dose if it differs, or a comment. Shown are actives, neighbours in structure and some others; about 1% of the full set was active somewhere. Unless noted, the call rests on the fitted dose curve; in most records, active means well fitted curve in the direction sought with a large enough effect; inconclusive means small, poorly fitted or top-dose-only effect, or another doubt; inactive means no such curve, though single readings can be large; an effect the other way counts as inactive or inconclusive.
SMILES,GPT2 inh,IP6K1 inhibitor,HEK293 viab,SNCA expr inhib,IP6K1 inh cnf
CCOC(=O)[C@H]1[C@@H](O)C(=O)N(Cc2ccccc2)C12CCN(C(=O)C1CC1)CC2,-,0,-,-,-
O=C(CSc1oc(-c2ccco2)nc1S(=O)(=O)c1ccc(Cl)cc1)c1ccc(Cl)cc1,-,-27,0,?,0
COC(=O)c1c(SC)nc2ccccc2c1OCc1ccccc1Cl,-,-26,0,0,0
CCO[C@H]1CN(C(=O)Cc2c(C)nn(-c3ccccc3)c2C)C[C@@H]1O,0,0,0,0,-
COc1cc(OC)c(NC(=O)C2=C(C)C(=O)OC23CCCCCC3)cc1Cl,-,-100,0,0,0
Cc1ccc(Cl)cc1NC(=O)N1CCN(C)c2ncccc21,-,0,0,0,-
COc1ccc(CCC(C)=O)cc1,0,0,0,0,-
Cc1c(NC(=O)c2ccc(N3CCC(C)CC3)c([N+](=O)[O-])c2)cccc1-c1nc2ccccc2o1,-,0,0,0,-
Cc1ccc(OCC(=O)Nc2ccc3nc(SCCOc4ccccc4)sc3c2)cc1,-,-27,0,0,0
Cc1ccc(S(=O)(=O)Nc2cccc(-c3cn4cccc(C)c4n3)c2)cc1,-,-26,0,0,0
COc1ccc(-c2nnc(C3CCN(C(=O)c4ccccc4F)CC3)o2)cc1,-,-29,?,?,?
O=C([C@H]1CCCN1C(=O)C1CC1)N1CCCC(c2nc3ccncc3[nH]2)C1 (stereo partly specified),0,0,0,0,-
COc1ccc(S(=O)(=O)N2CCC3(CC2)CC(N(C)Cc2ccccc2)CCO3)cc1 (stereo unspecified),0,0,0,0,-
Cc1ccc([S+](=O)([O-])NC2CCN(Cc3cccc(-c4cccs4)c3)CC2)cc1,0,0,0[12.5 µM],0,-
Cc1ccc(-c2cccc(CN3CCCC3C(=O)N3CCCCC3)c2)cc1Cl (stereo unspecified),-,0,-,-,-
O=C(Nc1ccc(Br)cc1)c1cc(S(=O)(=O)NC2CCCC2)ccc1F,-,-35.0,0,0,0
NC(=O)CSc1oc(-c2ccco2)nc1S(=O)(=O)c1ccc(Br)cc1,-,-33,0,0,?
Fc1ccc(-c2nc(-c3cccs3)c(-c3cccs3)[nH]2)cc1,-,0,0,0,-
CC(C)NC[C@H]1O[C@H](Cc2cc(CN(C)Cc3ccccc3)on2)CC[C@@H]1O,?,0,0,?,-
COc1ccc(NC(=O)Nc2cccc(-c3ccc(N4CCOCC4)nn3)c2)cc1,0,0,0,0,-
Cc1cc(-c2cnc(N)c3c(-c4ccc5scnc5c4)csc23)n(C)n1,0,-31,0,-,?
Cc1ccc(-n2nc(C)c([C@@H]3C=C[C@@H](NC(=O)c4cccs4)C3)c2C)cc1Cl,0,0,?,0,-
COc1ccc2nc3n(c2c1)[C@@H](CNC(=O)c1ccc(F)cc1)COC3,0,-25.9,0,0,?
Cc1ccc([S+](=O)([O-])N2CCC(C(=O)N3CCCC(c4nc5ncccc5[nH]4)C3)CC2)cc1 (stereo unspecified),0,0,0,?,-
O=C(NCC1CC1)c1ccc2nnc(C3CC3)n2c1,0,0,0,0,-
SMILES,GPT2 inh,IP6K1 inhibitor,HEK293 viab,SNCA expr inhib,IP6K1 inh cnf
Cc1nn2c(c1-c1ccccc1N1CCCC1)N(C(=O)c1cc3ccccc3n1C)CCC2,0,0,?,?,-
N#Cc1cc(NC(=O)C(=O)O)c(Cl)c(NC(=O)C(=O)O)c1,0,-35,0,0,0
Cc1cnc(-c2ccncc2)n1CCC1CCN(C(=O)C(C)Oc2ccccc2)CC1 (stereo unspecified),0,0,0,0,-
Cc1ccc(CSc2oc(-c3cccs3)nc2S(=O)(=O)c2ccccc2)cc1,-,0,0,0,-
CCN1CCC2(CCC1=O)CN(Cc1nc(CCOC)no1)CCN2C (stereo unspecified),0[11.5 µM],-33.2,0,0,0
Cn1ncc2c(C(=O)Nc3cccc(C(F)(F)F)c3)cc(-c3ccc(F)cc3)nc21,-,0,-,-,-
COc1ccc(-c2cccc(C(=O)N3CCC(NC(=O)C(C)(C)C)CC3)c2)nn1,-,0,-,-,-
O=C(CCS(=O)(=O)c1nc(-c2ccc3c(c2)OCO3)cc(C(F)(F)F)n1)Nc1ccc(Br)cc1,-,0,?,?,-
CSc1ncccc1C(=O)NC1CC(c2cc(=O)[nH]c(N)n2)C1 (stereo unspecified),0,0,0,0,-
CCCS(=O)(=O)N1CC(=O)N(c2ccc(Cl)cc2)C(C)(C(=O)NC2CCCC2)C1 (stereo unspecified),-,0,0,0,-
CN(Cc1ccccc1)C(=O)c1ccc(N2CC3CC(C2)[C@H]2CCCC(=O)N2C3)nc1 (stereo partly specified),0,0,0,0,-
Cc1nn(-c2ccccc2)c(OC(=O)c2ccc(Br)cc2)c1S(=O)(=O)c1ccccc1,-,-32,0,0,0
Cc1ccc(S(=O)(=O)c2nc(-c3cccs3)oc2N2CCC(C)CC2)cc1,-,0,0,0,-
COc1ccc(S(=O)(=O)c2cnc(SCC(=O)Nc3cc(F)ccc3C)[nH]c2=O)cc1Cl,-,0,0,0,-
COc1cc(C(=O)Nc2ccc3nn(-c4ccc(F)cc4)nc3c2)cc(OC)c1OC,-,0,0,0,-
Fc1ccccc1CNCc1ccc(-c2ccnc3[nH]ccc23)cc1,0,-42.2,0,-,?
Cn1cnc2c(F)c(Nc3ccc(Br)cc3F)c(C(=O)NOCCO)cc21,0,0,0,0,0
CCCC(=O)Nc1ccc2c(c1)nc(CN1CCN(C(=O)OCC)CC1)n2C(C)C,-,-27.7,0,?,0
O=C(N[C@@H]1CN(Cc2ccccn2)CCC[C@H]1O)c1ccc(OCc2ccccc2)cc1,?,-33,0,0,0
COc1ccc(-c2ccc(C(=O)NC(C)C)c(Cl)c2)nn1,-,0,-,-,-
Cc1nc(N=Nc2ccc(S(=O)(=O)O)cc2S(=O)(=O)O)c(COP(=O)(O)O)c(C=O)c1O,0,-,0,0,-
CN1C(=O)N[C@H](Cc2c[nH]c3c(Cl)cccc23)C1=O,-,-,-,-,0
Cc1ccc(S(=O)(=O)c2cnc(SCC(=O)Nc3ccc4c(c3)OCCO4)[nH]c2=O)cc1,-,-30.4,0,0,?
CC(=O)NCCNc1nc(-c2ccc(C(=O)N(C)C)cc2)nc2ccccc12,-,-,0,0,-
CCc1nc2c(c(-c3ccc(Cl)cc3)n1)CN(C(=O)OC)CC2,0,0,0,0,-
Cc1cc(Nc2nc(NC(C)c3ncc(F)cn3)ncc2Cl)n[nH]1 (stereo unspecified),0,0,0,-,0
COc1ccccc1-c1ccc(C(=O)N2CCCC[C@H](N(C)C)C2)cc1,0[11.5 µM],-31,?,0,0
COc1ccc(NC(=O)CSc2c3c(nc4ccccc24)CCC3)c(OC)c1,-,0,0,0,-
Cc1cccc(Nc2c3c(nc4nncn24)CCC3)c1C,-,-27,0,0,0

# Screens: PubChem BioAssay, National Center for Advancing Translational Sciences (NCATS)
